Molecules are shown by their SMILES. Where “and” joins values, the source holds several entries; their conditions need not be identical. Identical values can stand only once. The campaign covered roughly 94,000 compounds. About 4,000 (4.3%) were called active. Inconclusive results (about 29%) are left out. The call rests on the fitted dose curve; in most records, active means well fitted inhibition curve with a large enough effect; inconclusive means small, poorly fitted or top-dose-only effect; inactive means no such curve, though single readings can be large or run the other way. What follows is part of a selection rich in actives, with near analogues and random picks from the rest. Where a call stands in place of a potency, no number is given.
Potency means the concentration at half of the fitted maximal effect.

This test can be described thus: Cytotoxic Profiling in NIH 3T3 Cell Line of Diverse Libraries Using Quantitative High-Throughput Screening. Further: nearly all actives have a fitted effect of over 55% in size. The conditions noted are these: NIH 3T3 viability, CellTiter-Glo ATP luminescence, 48-72 h; series mostly up to 96.7 µM. Summed up:
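Cytotoxicity was measured by CellTiter-Glo ATP luminescence after 48 or 72 h compound exposure at 37 °C. Mouse NIH 3T3 fibroblasts were seeded at 400 cells/well and dosed by 23 nL pin transfer.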
Background: In ATP-based viability assays light output follows the ATP content of the culture.
As for `COc1ccccc1NC(=O)Cn1c(C)cc2nc3n(c(=O)c21)CCC3`, the Potency result is “inactive”.
On to `Cc1ccc(-n2nc3n(c2=O)CCN(C(=O)C(C)(C)C)C3)cc1`, for which the Potency is 50.1 µM (active).
On to `COc1ccc(N2CCN(C3CCCN(CC(=O)N(C)C(C)C)C3)CC2)cc1` (stereo not given), for which the Potency result is “inactive”.
As for `CN1CCNc2nc(CNc3cccc(F)c3)n(Cc3ccccc3)c2C1=O`, the Potency result is “inactive”.
The same measure for `Cc1cccc(C)c1NC(=O)N(C)CC1CCOCC1`: “inactive”; for `N#Cc1cccc(NC(=O)O[C@@H]2CO[C@H]3[C@@H]2OC[C@@H]3Nc2nccc(-c3ccccc3)n2)c1`: 35.5 µM (active); for `COc1ccccc1Oc1ncccc1CNC(=O)c1ccc2n[nH]nc2c1`: “inactive”.
Take `CCNC(=O)N[C@H]1[C@H](O)[C@@H](N(C)CCc2ccccn2)[C@@H]2OC[C@H]1O2`: the Potency entry was “inactive”.
Regarding `Cc1nc(N2CCC(C(=O)NCc3ccc(C(C)C)cc3)CC2)cc(C(F)(F)F)n1`, the Potency is 25.1 µM (active).
As to `COCC1CN(C(C)=O)CC12CCN(Cc1cccc(C#N)c1)CC2` (stereo not given), the Potency entry was “inactive”.
The same measure for `Cc1cc(Cl)ccc1-c1ccc(CN)cc1`: 31.6 µM (active); for `C=CCOc1cccc(-c2nnc(CCC(=O)NCc3ccccc3)c(=O)[nH]2)c1`: “inactive”.
With `COc1cccc(C(=O)Nc2ccc3c(c2)CN(Cc2ccc(OC)cc2OC)C(=O)CO3)c1` the entry was “inactive”; with `Cc1cc(C)cc(-c2ccc(CN3CCCC(NC(=O)c4ccccc4)C3)cc2)c1` (stereo not given), 22.4 µM (active); with `Cc1nn2c(c1-c1ccnn1C(C)C)N(CC1CCOCC1)CCC2`, 31.6 µM (active).
With `Cc1ccc(OCCC2CCN(C(=O)c3cnccc3C)C2)cc1` (stereo not given) the entry was “inactive”; with `Cc1ccc(CNC(=O)[C@@H]2COCC(=O)N2Cc2ccc(F)cc2)cc1`, “inactive”.
For `COc1cccc([S+](=O)([O-])N2CCCC3(CC(c4ccccc4)=NO3)C2)c1` (stereo not given), the Potency entry was “inactive”.
With `O=C(NC1CCc2nn(CC3CC3)c(=O)n2CC1)c1ccc(Cn2ccnc2)o1` (stereo not given) the entry was “inactive”; with `CC/C=C/CC(=O)N1CCC2(CCN(Cc3cccnc3)CC2)C(CO)C1` (stereo not given), “inactive”; with `COCCNC(=O)C(C)[C@@H]1CC[C@@]2(C)CC[C@H](NC(=O)c3ccccc3)[C@@H](C)[C@@H]2[C@H]1O` (stereo not given in full), “inactive”.
The same measure for `Cc1noc(C)c1CC(=O)N1CCC(c2n[nH]c(=O)n2Cc2ccc(F)cc2)CC1`: “inactive”.
For `Cc1ccc(S(=O)(=O)N2C[C@@H](F)C[C@H]2C(=O)N2CCCCC2)cc1Cl`, the Potency entry is “inactive”.
As for `COc1ccc(S(=O)(=O)N2C[C@@H](Oc3ccccc3)C[C@@H]2C(=O)N2CCOCC2)cc1`, the Potency result is “inactive”.
On to `Cc1ccc2c(c1)C(C[C@H]1CN(C(=O)NC(C)C)CC[C@H]1CC(=O)O)=NCC2`, for which the Potency entry was “inactive”.
In the case of `COc1cccc2c1CCN=C2C[C@H]1CN(C(=O)C(C)(C)C)CC[C@H]1CC(=O)O`, the Potency result is “inactive”.
The same measure for `COCc1nc(-c2ccc(OC3CNC3)cc2)no1`: “inactive”.
As to `COc1cccc(S(=O)(=O)N2CCC3(CC2)CC2C(=O)NCCN2C3)c1` (stereo not given), the Potency entry is “inactive”.
The same measure for `CCN(CC)C(=O)[C@@H](C)C1CC[C@@]2(C)Cc3sc(N)nc3[C@@H](C)[C@@H]2[C@H]1O` (stereo not given in full): “inactive”; for `Cc1cccc(C(=O)N2CCC(Oc3ccc(-c4noc(C(C)C)n4)cc3)C2)c1` (stereo not given): “inactive”.
In the case of `COc1ccc2nc3n(c2c1)[C@@H](CNC(=O)c1cnccn1)COC3`, the Potency entry was “inactive”.
As to `COC1CCOC2(CCN(C(=O)NCc3ccc(C)cc3)CC2)C1` (stereo not given), the Potency entry is “inactive”.
In the case of `CNC(=O)c1cccc(-c2cnc3[nH]cc(CC(=O)NCc4cccc(F)c4)c3c2)c1`, the Potency was 89.1 µM (active).
On to `CC(C)NC(=O)NC[C@H]1O[C@@H]2C[C@@H](CC(=O)NCc3nccn3C)O[C@@H]2[C@@H]1O`, for which the Potency entry was “inactive”.
The same measure for `Cc1ccc(NC(=O)NC[C@H]2O[C@@H](CC(=O)N3CCN(c4ccccc4)CC3)[C@H](O)[C@@H]2O)cc1`: “inactive”.
Turning to `Cc1cc2nc3n(c(=O)c2n1CC(=O)Nc1cccc(C(F)(F)F)c1)CCCC3`, the Potency result was “inactive”.
Consider `COc1cccc(CN2CCN(C(=O)c3cnc4ccccn4c3=O)CC2=O)c1`, for which the Potency entry is “inactive”.
`Cc1cccc(-c2cccc(CN3CCC(NC(=O)Nc4ccccc4)CC3)c2)c1`: the Potency was 12.6 µM (active).
With `CCn1nc(CNC(=O)C2CCC(=O)N(C3CCCC3)C2)c2ccccc21` (stereo not given), the Potency result was “inactive”.
With `CCn1ccc(C(=O)NC2CCCN(c3cc(-c4ccc(F)cc4)[nH]n3)C2)n1` (stereo not given), the Potency result was “inactive”.
With `Cc1ccc(-c2noc([C@@H]3Cc4nc[nH]c4CN3Cc3cccc(C#N)c3)n2)cc1` the figure was 100 µM (active); with `O=C(C1CCCC1)N1CCCCC1c1nc(C2CC2)n[nH]1` (stereo not given), “inactive”; with `COC(=O)CNC(=O)NC1CCN(C(=O)N2CC3CC(C2)[C@H]2CCCC(=O)N2C3)CC1` (stereo not given in full), “inactive”.
Consider `O=C1c2cc(N3CCOCC3)nc(-c3cccnc3)c2CN1C1COC1`, for which the Potency is 8.91 µM (active).
As for `COC1CN(c2cccc(F)c2)C12CCN(C1CCOCC1)CC2` (stereo not given), the Potency result is “inactive”.
As for `Cc1noc([C@H]2CCN(Cc3ccccc3F)C[C@H]2NC(=O)C2CC2)n1`, the Potency result is “inactive”.
With `COc1ccc(-c2nc3ccncc3[nH]2)cc1` the figure was 10 µM (active) and 17.8 µM (active); with `O=C1CCN(C(=O)Cc2cccc(F)c2)CCCC(c2nc(-c3cccnc3)no2)CCN1` (stereo not given), “inactive”.
The same measure for `CCCN1C(=O)Cc2ccccc2C1C(=O)NCc1cccc(OC)c1OC` (stereo not given): “inactive”; for `COc1cccc(-c2cccc(C(=O)N3CCCC3C(=O)NCC3CC3)c2)c1` (stereo not given): “inactive”.
Take `O=C(NC[C@H]1COCc2nc3cc(C(F)(F)F)ccc3n21)c1cnccn1`: the Potency result is “inactive”.
Take `CC(=O)NCCc1ncc(C)n1C1CCCCC1`: the Potency entry was “inactive”.
Regarding `O=C(NCc1nnc2n1C(C(=O)NC1CC1)CC2)c1ccncc1` (stereo not given), the Potency result is “inactive”.
The same measure for `COc1ccc(OCC2(C)COc3ccc(C(=O)Nc4cccnc4)cc3N2)cc1` (stereo not given): 44.7 µM (active).
Regarding `CC(C)(C)CC(=O)NC1CCN(c2cnn(CC3CC3)c(=O)c2)CC1`, the Potency result is “inactive”.
With `O=C(C1CCCN(Cc2cccc(-c3ccc(F)cc3F)c2)C1)N1CCN(Cc2ccccc2)CC1` (stereo not given) the figure was 39.8 µM (active); with `CN(C)CCNC(=O)c1nc2nc(-c3ccccc3)c(-c3cccc(F)c3)cc2n1C`, 25.1 µM (active); with `Cc1cnc(-c2cccnc2)n1C1CCN(S(=O)(=O)c2cccc(F)c2)CC1`, “inactive”.
With `Cc1ncc(C(=O)N2C[C@@H](C(=O)O)[C@H](c3ccc4c(c3)OCO4)C2)c(C)n1`, the Potency entry is “inactive”.
With `CN1Cc2c(cc(N3CCOCC3)nc2-c2cccc(F)c2)C1=O` the figure was 8.91 µM (active); with `N[C@@H]1CC[C@H](C(=O)N2CCN(CCCOc3ccc(F)cc3)CC2)C1`, “inactive”.
The same measure for `Cc1cnc(CC2CCN(S(=O)(=O)c3ccc(C#N)cc3)C2)n1Cc1ccccc1` (stereo not given): “inactive”; for `COCCN1C(=O)c2cccn2CC1CNC(=O)c1cc2ccccc2[nH]1` (stereo not given): “inactive”; for `OC[C@@H]1O[C@H](CNC2CCOCC2)[C@H](N2CCCC2)[C@@H]1O`: “inactive”.
`CCOC(=O)C1CCCN(C(=O)c2ccc3oc(-c4ccccn4)nc3c2)C1` (stereo not given): the Potency entry is “inactive”.
As for `O=C1Nc2ccc(-c3ccccc3F)cc2C(=O)N2CCN(C(=O)c3cccs3)C[C@H]12`, the Potency result was “inactive”.
The same measure for `CCc1nc(N(C)Cc2nccn2Cc2ccccc2)c2cnn(C)c2n1`: “inactive”.
For `O=C(NC1CCCN(Cc2ccc(-c3cncnc3)cc2)C1)c1ccccc1` (stereo not given), the Potency result was “inactive”.
`Cc1ccc(-n2cccn2)c(CN2CCC(CNS(C)(=O)=O)C2)c1` (stereo not given): the Potency entry was “inactive”.
Take `Cc1ccc(NC(=O)[C@@H]2CNC[C@H](C(=O)NCc3ccccn3)C2)cn1`: the Potency result is “inactive”.
With `CC(C)C(=O)NCC12CCC=C1N(C)C(=O)CC2` (stereo not given) the entry was “inactive”; with `CN1C(=O)c2cccn2CC1C(=O)NC1CCN(Cc2ccccc2)CC1` (stereo not given), “inactive”; with `COc1cccc(-c2ccc(CN3CCCC3C(=O)NCc3ccccc3Cl)cc2)c1` (stereo not given), 39.8 µM (active).
With `COc1ccc(NC(=O)O[C@@H]2CO[C@H]3[C@@H]2OC[C@@H]3NC(=S)Nc2cccc3ccccc23)cc1` the entry was “inactive”; with `Cc1cc(C2CCCN2C(=O)c2ccc(F)c(F)c2)on1` (stereo not given), “inactive”.
On to `COc1cc2c(cc1OC)C(CNC(=O)c1ccc(Cl)cc1)N(C(=O)Nc1ccccc1)CC2` (stereo not given), for which the Potency result is “inactive”.
Consider `Cc1cn2nc(C(=O)Nc3ccc(F)cc3F)cc2c(N(C)Cc2ccccc2)n1`, for which the Potency result was “inactive”.
The same measure for `COc1ccccc1-c1onc(C)c1C(=O)NCCC(c1ccccc1)c1ccccc1`: 31.6 µM (active); for `C[S+](=O)([O-])N1CCC2(C1)N=C(c1ccccn1)C(=O)N2` (stereo not given): “inactive”; for `CCCN1CCN(C(=O)C2CCCN(c3cnn(Cc4ccccc4)c(=O)c3)C2)CC1` (stereo not given): “inactive”.
The same measure for `Cc1nc(N2CCC(NC(=O)c3cnccn3)CC2)cc(C(F)(F)F)n1`: “inactive”; for `COc1ccc(-c2noc(-c3nnn4c3COC(c3ccc(Cl)cc3)C4)n2)c(OC)c1` (stereo not given): “inactive”.
With `COC[C@@H]1[C@@H](NC(=O)Cc2nn(C)c(=O)c3ccccc23)[C@@H]2CCO[C@H]12`, the Potency entry was “inactive”.
The same measure for `Cc1ncc2c(c1CNC(=O)c1ccccc1F)CCN(C(=O)Cc1cccc(F)c1)C2`: “inactive”; for `COC(=O)[C@@H]1Cc2c([nH]c3ccccc23)[C@H]2C[C@H](NCCNC(C)=O)C[C@@H](c3ccc(C)cc3)N21`: 25.1 µM (active); for `CC1=C[C@@H](CC#N)[C@H](C(C)C)C[C@H]1CC(=O)N1CCN(C)CC1`: “inactive”.
`COc1ccccc1-n1c(=O)c(C(=O)N2CCN([S+](=O)([O-])c3cccs3)CC2)nc2cccnc21`: the Potency entry is “inactive”.
In the case of `O=C(c1ccc2c(c1)OCO2)N1CCC(n2c(=O)[nH]c3ccccc32)CC1`, the Potency entry was “inactive”.
The same measure for `O=C1Cc2c(-c3ccc(CO)cc3)n[nH]c2CN1CC1CCOCC1`: 79.4 µM (active); for `O=C(Cc1ccc(F)cc1)NC1CCN(c2cc(-c3ccc(Cl)cc3)[nH]n2)CC1`: “inactive”; for `COCC(=O)N[C@@H](Cn1ccc(=O)[nH]c1=O)C(=O)O`: “inactive”.
The same measure for `CC1(c2ccccc2)N(Cc2ccccc2F)C(=O)OC12CCN(Cc1c[nH]c3ccccc13)CC2` (stereo not given): 17.8 µM (active); for `Cc1noc(C)c1-c1nccc2c(=O)cc(N3CCOCC3)oc12`: 100 µM (active); for `CC(C)CCN1C(=O)CC[C@]2(C(=O)N3CCN(C)CC3)CCCC[C@@H]12`: “inactive”.
With `O=C(c1cccnc1)N1CCC(Cc2nc(C3CCOCC3)no2)CC1` the entry was “inactive”.
